Inconclusive results are not listed. Activity calls are given as the source filed them. The call rests on the fitted dose curve.
assay: p53 small molecule agonists, cell-based qHTS assay with rat liver microsomes (AID 1963578); conditions: HCT-116 p53RE-bla, beta-lactamase ratio, 16 h; series mostly up to 66 µM; activation: at the top concentration
Text: U.S. Tox21 Program National Center for Advancing Translational Sciences [NCATS] Division of Preclinical Innovation [DPI] U.S. Environmental Protection Agency [EPA] National Institutes of Environmental Health Sciences [NIEHS] National Toxicology Program [NTP] U.S. Food and Drug Administration [FDA] Tox21 Assay Overview: p53, a tumor suppressor protein, is activated following cellular insult, including DNA damage and other cellular stresses. The activation of p53 regulates cell fate by inducing DNA repair, cell cycle arrest, apoptosis, or cellular senescence. The activation of p53, therefore, is a good indicator of DNA damage and other cellular stresses. […] The activation of the reporter gene under culture conditions can be detected by fluorescence intensity. This cell line was used to screen the Tox21 10K compound library in the condition of presence of rat liver microsomes and to identify agonists that activate the p53 signaling pathway after in vitro metabolic activation (Ooka et al., Archive of Toxicology 96:1975-1987, 2022).
Tox21 Assay Protocol Summary: The p53RE-bla cells were dispensed at 4,000cells/3ul/well in 1536-well black-clear bottom plates. After the assay plates were incubated at 37 C, 5% CO2 incubator for 5 hours, 23 nL of compounds dissolved in DMSO, positive controls or DMSO only was transferred to the assay plate. Following compound addition, 3 uL of rat liver microsomes (Molecular Toxicology, Boone, NC) at final concentration of 0.5 mg/mL and 1uL of Beta-Nicotinamide adenine dinucleotide 2-phosphate (NADPH) at final concentration of 0.5 mg/mL were transferred to the assay plate. The plates were incubated at 37 C for 16 hours. 1 uL of LiveBLAzer detection mixture was added to each well and the plates were incubated at room temperature in the dark for 2 h.
On the % scale 0 is the no-effect control and ±100 the full control effect.

| Compound | activation |
| --- | --- |
| CCCCC/C=C/CC(=O)OC | 1.14% (inactive) |
| Cc1ccc2sc3cccc(C)c3c2c1 | -0.652% (inactive) |
| O=C(NCCO[N+](=O)[O-])c1cccnc1 | 1.21% [at 30.3 µM] (inactive) |
| COc1ccc2[nH]c(S(=O)Cc3ncc(C)c(OC)c3C)nc2n1 (stereo not given) | -0.0576% [at 30.3 µM] (inactive) |
| CCCCCCCCN(C)CCCCCCCC | -1.31% (inactive) |
| Cc1cc(NS(=O)(=O)c2ccc(N)cc2)nc(C)n1 | 0.28% [at 30.3 µM] (inactive) |
| O=C=NCc1cccc(CN=C=O)c1 | 0.266% [at 13.6 µM] (inactive) |
| CC(C)(O)c1ccc(CNC(=O)c2cccnc2Oc2ccc(F)cc2)cc1 | 0.895% (inactive) |
| C=CCOc1nc(OCC=C)nc(OCC=C)n1 | -4.18% (inactive) |
| O=C1CCCN1CCO | -0.727% (inactive) |
| NC(=O)C(=O)N/N=C/c1ccc([N+](=O)[O-])o1 | 4.23% [at 30.3 µM] (inactive) |
| CN(C)CC/C=C1/c2ccccc2COc2ccc(CC(=O)O)cc21 | -0.126% [at 30.3 µM] (inactive) |
| CN(C)C(=O)C1(N2CCCCC2)CCN(CC[C@@]2(c3ccc(Cl)c(Cl)c3)CN(C(=O)c3ccccc3)CCO2)CC1 | -2.66% (inactive) |
| CC1(c2ccccc2)OC(C(=O)O)=CC1=O (stereo not given) | -0.48% [at 30.3 µM] (inactive) |
| CC1=CC[C@H](C(C)C)C=C1 | 0.0053% (inactive) |
| CCCCCCCC[Si](OCC)(OCC)OCC | 0.546% (inactive) |
| CCC(C)N(C)C(=O)c1cc2ccccc2c(-c2ccccc2Cl)n1 (stereo not given) | 0.978% [at 30.3 µM] (inactive) |
| CCC(=O)C(=O)CC | -3.02% (inactive) |
| CC/C=C\CCOC(=O)c1ccccc1O | 0.459% (inactive) |
| CO/N=C(\C(=O)O)c1csc(NC(=O)CCl)n1 | -0.576% [at 30.3 µM] (inactive) |

| Compound | activation |
| --- | --- |
| CC[C@@H](N)CO | -0.279% (inactive) |
| CC(C)c1cc(C(C)C)cc(C(C)C)c1 | 0.326% (inactive) |
| COc1ncnc(NS(=O)(=O)c2ccc(N)cc2)c1OC | -0.452% [at 30.3 µM] (inactive) |
| O=C1[C@H]2CCCC[C@H]2C(=O)N1CCCCN1CCN(c2nsc3ccccc23)CC1 | -2.19% [at 30.3 µM] (inactive) |
| Cc1ccc(C)c(N)c1 | -3.33% (inactive) |
| NCc1ccco1 | 0.406% (inactive) |
| CC(C)(C)C(=O)OCOC(=O)[C@@H]1N2C(=O)[C@@H](NC(=O)[C@H](N)c3ccccc3)[C@H]2SC1(C)C | 0.529% [at 30.3 µM] (inactive) |
| CCCCCCCC(=O)OCC | 0.0092% (inactive) |
| CC(C)[N+](C)(C)CC(O)COc1cccc2ccccc12 (stereo not given) | -5.14% [at 30.3 µM] (inactive) |
| CCOc1cc([N+](=O)[O-])c(OCC)cc1N1CCOCC1 | -6.79% (inactive) |
| Nc1c2c(nc3ccccc13)CCCC2O (stereo not given) | -1.08% [at 30.3 µM] (inactive) |
| O=C(O)c1cc(O)c2c(c1)C(=O)c1cccc(O)c1C2=O | -4.28% (inactive) |
| CC(C)OCC1CO1 (stereo not given) | -3.21% (inactive) |
| COC(=O)c1ccc(I)cc1S(=O)(=O)NC(=O)Nc1nc(C)nc(OC)n1 | 2.73% (inactive) |
| O=C(c1ccccc1)c1cccc(O)c1 | -6.05% (inactive) |
| CCS(=O)(=O)CCn1c([N+](=O)[O-])cnc1C | -1.34% [at 30.3 µM] (inactive) |
| COC(=O)C(c1ccccc1Cl)N1CCc2sccc2C1 (stereo not given) | -0.413% [at 30.3 µM] (inactive) |
| CC(C)NCC(O)c1ccc2ccccc2c1 (stereo not given) | -2.25% [at 30.3 µM] (inactive) |
| c1ccc(CN(CC2=NCCN2)c2ccccc2)cc1 | -2.64% [at 30.3 µM] (inactive) |
| CC(=O)OC1CCCCC1C(C)(C)C (stereo not given) | -0.47% (inactive) |

— PubChem BioAssay (Tox21)
